Results on 40 compounds are retold here after PubChem BioAssay (Tox21).

Records with an inconclusive call do not appear. Entries that show only a call come without a potency. Values without a mark were called inactive. Calls of active or inactive are those of the source. Calls follow the shape of the dose curve; as a rule, active = well fitted cell-killing curve with a large enough effect in the repeat runs; inconclusive = weak or mixed curves, or effect the other way; inactive = flat fitted curve, though single readings scatter.

A short description of this assay: qHTS assay to identify small molecule agonists of the sonic hedgehog signaling (Shh) pathway - cell viability counter screen (AID 1259366). Also: nearly all actives have a fitted effect of over 50% in size. To be noted: NIH/3T3 Gli1-Luc viability, CellTiter-Fluor, 24 h; series mostly up to 92.4 µM; viability change, negative = cytotoxic: at the top concentration. From the text: National Center for Advancing Translational Sciences [NCATS]
NIH Chemical Genomics Center [NCGC]
U.S. Environmental Protection Agency [EPA]
National Institutes of Environmental Health Sciences [NIEHS]
National Toxicology Program [NTP]
U.S. Food and Drug Administration [FDA]
The sonic hedgehog (Shh) pathway is essential for normal embryonic development. Dysregulation of the Shh pathway can cause severe developmental defects in organs. Therefore chemicals that interfere with the pathway are potential developmental toxicants. A cell line designated 3T3Gli1-Luc (DMB/OARSA/CFSAN/FDA, Laurel, MD), a NIH/3T3 derived clone containing stably integrated Gli1-Luc reporter is used to detect chemical interference of the Shh pathway, by changes in the expression of the firefly Luc gene under the control of the Gli1 transcriptional response element. This cell line was used to screen Tox21 libraries for identifying and prioritizing the potential developmental toxicants that interfere Shh pathway. The cytotoxicity of the compounds was tested in parallel by measuring the cell viability using CellTiter-Fluor assay system (Promega, Madison, WI) in the same wells.
Tox21 Assay Protocol Summary:
3T3 Gli1-Luc cells were dispensed at 2,000 per well in 5uL of culture medium into white solid bottom 1536-well plates (Greiner Bio-One, Monroe, NC) using a Multidrop Combi (Thermo Scientific, Waltham, MA) dispenser. The assay plates were incubated at 37 C and 5% CO2 for 4hr, and then 23nL of compounds dissolved in DMSO and positive control were transferred using a Pintool station (Wako, San Diego, CA). The assay plates were incubated at 37C and 5% CO2 for 24hr. For viability read, after 23hr of compound treatment, 1uL of CellTiter-Fluor reagent (Promega Corporation, Madison, WI) was added to each well of the assay plates using Flying Reagent Dispenser (FRD, Aurora Discovery, San Diego, CA) and incubated the assay plates at 37C for 1hr. The fluorescence signal was quantified using a ViewLux plate reader (Perkin Elmer, Shelton, CT).
On to `OCc1ccco1`, for which the Potency result is “inactive”.

Regarding `ClC(Cl)c1ccccc1`, the Potency entry was “inactive”. As to `Cc1cccc(C)c1NC(=O)CN1CCCC1=O`, the Potency entry was “inactive”.

Regarding `CC12CC1(C)C(=O)N(c1cc(Cl)cc(Cl)c1)C2=O` (stereo not given), the Potency entry is “inactive”.

On to `CCCCC(CC)C(=O)Cl` (stereo not given), for which the Potency entry was “inactive”. In the case of `COc1nc(NC(C)C)nc(NC(C)C)n1`, the Potency entry is “inactive”. `CN(C)CCC#N`: the Potency entry is “inactive”. The same measure, in the same setting: next, `Cc1ccccc1N`: “inactive”. Turning to `N#Cc1cccc(C#N)c1`, the Potency entry is “inactive”. Turning to `c1ccc2c(c1)CCCC2`, the Potency entry was “inactive”. As for `CCOc1ccc(N)cc1`, the Potency result is “inactive”. On to `CNC(=O)O/N=C/C(C)(C)S(C)=O` (stereo not given), for which the “viability change, negative = cytotoxic” value was -3.79%. As to `CNC(=O)O/N=C/C(C)(C)SC`, the Potency result was “inactive”.

As to `C=CC(=O)OCCCCCC(C)C`, the Potency entry was “inactive”.

Turning to `O=[N+]([O-])c1cc([As](=O)(O)O)ccc1O`, the Potency result is “inactive”. The same measure, in the same setting: the entry for `O=C(O)CCCc1ccc(N(CCCl)CCCl)cc1` is “inactive”.

Regarding `O=S(=O)(O)OOS(=O)(=O)O`, the Potency entry is “inactive”. Regarding `CN(C)C(=O)Cl`, the Potency entry was “inactive”. Consider `Cc1cccc(C)c1N`, for which the Potency entry is “inactive”. For the compound `ClCCOCCCl`, the Potency result was “inactive”. Take `COS(=O)(=O)OC`: the Potency result was “inactive”. On the same count and under the same terms, next, `CC[N+](=O)[O-]`: “inactive”. As to `OCCCCO`, the Potency result was “inactive”. In the case of `C=CC(=O)OCC(CC)CCCC` (stereo not given), the Potency entry was “inactive”.

With `CC(C)c1cccc(C(C)C)c1O`, the Potency result is “inactive”. With `C[C@H]1C(=O)O[C@@H]2CCN3CC=C(COC(=O)[C@](C)(O)[C@]1(C)O)[C@H]23`, the Potency result was “inactive”. For `CN(C)C(=O)C(c1ccccc1)c1ccccc1`, the Potency entry was “inactive”. Still for that read-out and setting: the entry for `O=[N+]([O-])c1ccc(Cl)c(Cl)c1` is “inactive”; for `COP(=S)(OC)SCN1C(=O)c2ccccc2C1=O` it is “inactive”.

As to `O=[N+]([O-])c1ccc(Cl)cc1`, the Potency entry was “inactive”. Regarding `COC(C)(C)CCCC(C)C/C=C/C(C)=C/C(=O)OC(C)C` (stereo not given), the Potency result is “inactive”.

In the case of `CNC(=O)O/N=C/C(C)(C)S(C)(=O)=O`, the Potency entry is “inactive”.

Consider `CN(C)C(=O)Nc1cccc(C(F)(F)F)c1`, for which the Potency result was “inactive”. For the compound `CC(C)(C)C(=O)CCl`, the Potency entry is “inactive”. Regarding `Cc1ccc(N=C=O)cc1N=C=O`, the Potency result is “inactive”. As for `Cc1ccc(O)c(C)c1`, the Potency entry is “inactive”. The same measure, in the same setting: next, `CCNc1nc(Cl)nc(NC(C)C)n1`: “inactive”; `COP(=S)(OC)Oc1ccc(SC)c(C)c1`: “inactive”. Turning to `CCOC(=O)CC(SP(=O)(OC)OC)C(=O)OCC` (stereo not given), the Potency result was “inactive”.

Turning to `Oc1c(Br)cc(Br)cc1Br`, the Potency entry was “inactive”.
